# Reference: PubChem BioAssay
# Legend:
# PEG-3 [1] = molecular target: PEG-3 (UniProt Q6IN02); experiment: Peg3 promoter luciferase inhibitors, potency, dose response, cell-based, HeLa, CREF/GAPDH counter-screen panel (AID 624167); conditions: CREF/GAPDH counter-screens; HeLa PEG-Prom luciferase reporter, overnight, run 1, dose range 1, at 100 µM (top of the series) unless noted
# PEG-3 [2] = molecular target: PEG-3 (UniProt Q6IN02); experiment: as above; conditions: CREF/GAPDH counter-screens; HeLa PEG-Prom luciferase reporter, overnight, run 2, dose range 1, at 100 µM (top of the series) unless noted
# Sequence of PEG-3 (Q6IN02 whole entry, looked up): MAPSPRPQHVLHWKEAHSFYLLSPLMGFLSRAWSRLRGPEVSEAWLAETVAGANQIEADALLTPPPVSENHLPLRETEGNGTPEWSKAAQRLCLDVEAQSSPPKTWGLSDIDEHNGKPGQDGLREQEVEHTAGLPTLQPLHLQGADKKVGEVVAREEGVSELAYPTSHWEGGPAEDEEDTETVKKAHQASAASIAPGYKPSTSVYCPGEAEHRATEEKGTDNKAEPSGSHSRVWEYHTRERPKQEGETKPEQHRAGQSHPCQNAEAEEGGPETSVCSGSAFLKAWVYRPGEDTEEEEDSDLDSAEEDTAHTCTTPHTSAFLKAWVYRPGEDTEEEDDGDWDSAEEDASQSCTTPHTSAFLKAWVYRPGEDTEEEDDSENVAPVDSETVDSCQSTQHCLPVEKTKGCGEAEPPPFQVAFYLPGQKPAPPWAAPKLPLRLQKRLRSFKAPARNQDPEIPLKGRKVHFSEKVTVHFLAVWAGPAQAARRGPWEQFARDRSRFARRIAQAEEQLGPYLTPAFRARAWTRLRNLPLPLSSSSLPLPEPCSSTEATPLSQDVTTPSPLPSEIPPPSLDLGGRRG
Compound,inhibition (PEG-3 [1]),inhibition (PEG-3 [2])
c1ccc(CN=C(NCc2ccccc2)NCc2ccccc2)cc1,99.7%,102%
CCN(c1ccccc1)S(=O)(=O)c1ccc(C(=O)N(CCCN(C)C)c2nc3cc4c(cc3s2)OCO4)cc1,97.6%,99%
CC(=O)Nc1cccc(NC(=O)c2cc(-c3cccnc3)nc3ccc(Cl)cc23)c1,87.9%,97.3%
CCN(CC)CCOc1ccc(/C(=C(/Cl)c2ccccc2)c2ccccc2)cc1,102%,102%
Cc1cc(C)nc(NC(=O)c2c(F)c(F)c(F)c(C(=O)Nc3cc(C)cc(C)n3)c2F)c1,96.5%,98.3%
O=C(CN1CCCC1)Nc1ccc(-c2nc3cc(NC(=O)CN4CCCC4)ccc3o2)cc1,98.9%,102%
COc1ccc(NC(=O)N(C)[C@H]2C[C@H]3c4[nH]c5ccc(-c6cccc(C)c6)cc5c4CCN3C[C@H]2[C@H](C)O)cc1,98.4%,97.1%
COCCn1c(C)cc(C(=O)CSc2nnc3ccccn23)c1C,98.8%,94.2%
CCN(CC)CCSc1nnc2c3cc(C)ccc3n(Cc3ccccc3)c2n1,102%,99.8%
Cc1ccc2cccc(OCC(=O)Nc3cccc(S(=O)(=O)N4CCCC4)c3)c2n1,94.5%,97.2%
CC(C)CN(C(=O)COC(=O)/C=C/c1ccc(Cl)c(Cl)c1)c1c(N)n(Cc2ccccc2)c(=O)[nH]c1=O,-7.53%,-24.4%
Cc1cc(C)c2sc(N(CCCN(C)C)C(=O)c3ccc(S(=O)(=O)N(C)Cc4ccccc4)cc3)nc2c1,98.7%,101%
Cc1cccc2c1-c1sc(C(=O)NCCCN3CCCC(C)C3)cc1CO2 (centres undefined),99.3%,98.5%
Cc1c(OCC(=O)NC2CC(C)(C)NC(C)(C)C2)ccc2c1oc(=O)c1ccccc12,98%,101%
O=C(Nc1ccccc1)c1nc[nH]c1C(=O)NCCCCNC(=O)c1[nH]cnc1C(=O)Nc1ccccc1,22.3%,59.3%
O=C1OCCC1Sc1nnc(-c2ccc(Cl)cc2Cl)o1 (centres undefined),92.6%,94.1%
CCCCNc1nc(=S)n(-c2ccccc2)c(C)c1C(C)=O,98%,98.8%
COc1ccc(C)cc1Nc1n[n+](-c2ccccc2)c(-c2ccc(N(C)C)cc2)s1,97.2%,100%
COC(=O)c1ccc(CNC(=O)Cn2cnc3c(NCc4ccccc4)ncnc32)cc1,97.3%,74.3%
CCN1CCN(CCNC(=O)c2ccc(/C=C3\Sc4ccccc4N(Cc4ccccc4F)C3=O)cc2)CC1,102%,101%
O=C(NC(c1ccc(F)cc1)c1ccc2ccccc2n1)C1CCN(Cc2cccc(C(F)(F)F)c2)CC1 (centres undefined),91.2%,94.1%

Compound,inhibition (PEG-3 [1]),inhibition (PEG-3 [2])
COc1ccc(OC)c(-c2cc(C(=O)N3CCN(c4ncccn4)CC3)c3ccccc3n2)c1,54.9%,59.3%
CCN(CC)CCNC(=O)c1ccc(NC(=O)c2cccc(S(=O)(=O)N(C)C3CCCCC3)c2)cc1,100%,102%
Cc1cc(C)c2ccc(N)nc2c1O,"70.1% [run 1, dose range 1, at 50 µM]","67.1% [run 2, dose range 1, at 50 µM]"
CCOC(=O)c1cnc2c(cnn2C)c1NCCCN(C)C,80.7%,88.6%
COc1cccc(NC(=O)CN(C)C(=O)c2cc(-c3ccc(F)cc3)nc3ccccc23)c1,102%,99.1%
COc1ccc2c(c1OC)C(=O)N1c3ccccc3C(=O)N(c3ccccc3F)C21 (centres undefined),62.8%,68.7%
N=c1c2c(-c3ccccc3)c(-c3ccccc3)n(Cc3ccccc3)c2ncn1CCO,96.4%,97.6%
CCOc1cc(/C=N/Nc2nc(-c3cccc(S(=O)(=O)N4CCCC4)c3)cs2)ccc1O,77.8%,95.5%
NC(c1csc(Nc2nccc(C(F)(F)F)n2)n1)C1CCCCC1 (centres undefined),98.2%,99.1%
NC(N)=N/N=C/c1cccc(Cl)c1Cl,97.9%,99.4%
CCN(C(=O)CSc1nc2n[nH]c(C)c2c(=N)n1-c1ccc(Cl)c(C)c1)c1cccc(C)c1,70.5%,78%
COc1ccc(-c2cc(C(F)F)n3ncc(C(=O)n4ccnc4C)c3n2)cc1,99.6%,101%
Cc1cccc(NC(=O)CSc2nc3ccccc3c3nc(CCc4c(C)n[nH]c4C)nn23)c1,97.9%,95.8%
CC(C)(C)OC(=O)CC(S(=O)(=O)c1ccccc1)S(=O)(=O)c1ccccc1,102%,101%
CCc1ccc(O)c(CNCCNCc2cc(CC)ccc2O)c1,102%,101%
COc1ccc(C2NCCc3c2[nH]c2ccccc32)cc1COc1ccc(F)cc1 (centres undefined),98.9%,101%
COc1cc(NC(=O)c2cccc(C)c2)ccc1NC(=O)c1cc2ccccc2o1,"76.6% [run 1, dose range 1, at 50 µM]","94.6% [run 2, dose range 1, at 50 µM]"
COc1ccc(-c2cc(C(=O)N3CCN(c4ncccn4)CC3)c3ccccc3n2)c(OC)c1,70%,47.8%
CC(NNC(=S)N1CCN(c2ccccn2)CC1)c1nccc2ccccc12 (centres undefined),98.7%,99.9%
O=C(Nc1ccc(-c2nc3ccccc3o2)cc1)c1ccc(N2CCOCC2)c([N+](=O)[O-])c1,17.1%,37.6%
COc1cccc(C(=O)c2sc(NC(C)C)nc2N)c1,93.5%,95.7%

Compound,inhibition (PEG-3 [1]),inhibition (PEG-3 [2])
COc1cccc(NC(=O)Nc2cccc(C(=O)O)c2)c1,87%,81.3%
c1ccc(CN2CCC(Nc3nc(-c4cccnc4)nc4ccccc34)CC2)cc1,102%,94.1%
CCCn1c(=N)n(CC(=O)c2ccc(Cl)cc2)c2ccccc21,101%,100%
COc1ccc(N(Cc2cc3cc(OC)ccc3[nH]c2=O)S(=O)(=O)c2ccc(NC(C)=O)cc2)cc1,89.7%,89.7%
Cc1ccc2nc(N(CCCN(C)C)C(=O)c3ccc4c(c3)CCCC4)sc2c1,99.5%,101%
CC(=O)Nc1cccc(-c2ccnc3c2CC(C)(C(=O)Nc2cccc(C(F)(F)F)c2)O3)c1 (centres undefined),92.6%,88.4%
Cc1cccc(CN2C(=O)/C(=C\c3ccc(C(=O)NCCN4CCOCC4)cc3)Sc3ccccc32)c1,102%,99.5%
CCC(C)NCCOCCOc1ccc(Cl)c2ccccc12 (centres undefined),102%,98.8%
COc1cc2ccccc2cc1C(=O)N(CCN(C)C)c1nc2c(OC)ccc(OC)c2s1,98.2%,101%
Cc1ccc2sc(N(CCCN(C)C)C(=O)c3ccc(S(=O)(=O)N(C)C4CCCCC4)cc3)nc2c1C,102%,102%
O=S(=O)(CC(CN1CCCCC1)N1CCCCC1)c1ccccc1 (centres undefined),102%,102%
CCN(CC)CCn1c2ccccc2c2cnc(N)c(C#N)c21,101%,102%
O=C(Sc1cccc2cccnc12)c1ccccc1Br,99.3%,93.8%
O=C(CN1CCN(Cc2ccccc2Cl)CC1)N=Nc1c(O)[nH]c2ccccc12,94.2%,90.4%
CCN1CCc2c(sc(NC(=O)c3ccc(S(=O)(=O)N4CCCCCC4)cc3)c2C(=O)NC)C1,94.4%,94.9%
COc1ccc(/C=C/C(=O)c2ccc3c(c2)OCCO3)cc1[N+](=O)[O-],97.9%,99%
CN(C)S(=O)(=O)c1cccc(NC(=O)CSc2nc3c(cc2C#N)C(=O)CC(C)(C)C3)c1,63.2%,60.6%
CN1CCC(N(C)C(=O)/C=C/c2cn(-c3ccccc3)nc2-c2cccs2)CC1,102%,102%
CC1=NN(c2cccc(C(=O)O)c2)C(=O)/C1=C\C=C/c1ccccc1,86.8%,"99.5% [run 2, dose range 1, at 50 µM]"
NC(N)=N/N=C/c1ccc(Cl)cc1Cl,97.7%,99.1%
CC(C)n1nc(C(=O)Oc2cc(Cl)ccc2Cl)c2ccccc2c1=O,98.6%,97.5%

Compound,inhibition (PEG-3 [1]),inhibition (PEG-3 [2])
Cc1cc(C)c2c(N)c3ccccc3nc2n1,102%,101%
Cc1nn(-c2ccccc2Cl)c(Cl)c1/C=N/Nc1nc2ccccc2s1,57.6%,47.3%
COc1cccc(-c2cnc3c(NC=O)cc(-c4cccc(C(=O)N(C)C)c4)cn23)c1,98.8%,97.5%
Cc1cc(C)c2nc(N(CCCN(C)C)C(=O)c3ccc(S(=O)(=O)N4CCCCCC4)cc3)sc2c1,102%,100%
COc1ccc(CC(N)c2csc(Nc3cccc(OC)n3)n2)cc1 (centres undefined),98.9%,100%
COc1ccc(-c2cc(C(=O)N(C)Cc3ccccc3F)c3ccccc3n2)cc1OC,97.1%,94.9%
COC(=O)c1cc(=O)n(Cc2ccco2)c(=Nc2ccc(F)cc2)s1,102%,102%
Cc1ccc(C2=NC(=O)/C(=C/c3cc(O)c(O)c(Br)c3)S2)cc1,88.6%,79.4%
COc1ccccc1C1c2ccc3ccccc3c2Oc2ncn(CCCO)c(=N)c21 (centres undefined),102%,98.3%
Cn1cc(CN2CCCC(C(=O)Nc3ccc(-c4cccc(F)c4)cc3)C2)cn1 (centres undefined),101%,102%
CCCCN(C)C(=O)c1ccc(Nc2nc(C(N)CCc3ccccc3)cs2)nc1 (centres undefined),98.6%,94.6%
CCCOc1ccc(NC(=O)CC2C(=O)N(CC)C(=S)N2CCCN2CCN(Cc3ccccc3)CC2)cc1 (centres undefined),98.9%,101%
COc1cc(/C=C2\SC(=S)N(CCC(=O)N3CCCCC3)C2=O)cc(OC)c1OC,98.1%,99%
Cc1cc2c(c(/C=C/C(=O)c3ccccc3)c1)OC1(C=C2)Oc2ccccc2C(=O)N1C (centres undefined),102%,101%
CN[C@H]1C[C@H]2c3[nH]c4ccc(-c5cccc(C)c5)cc4c3CCN2C[C@H]1[C@H](C)O,99%,100%
CCCCCCCNC(=O)C1(CC2CC(c3ccccc3)=NO2)CCNCC1 (centres undefined),97.9%,98.7%
Cc1ccccc1NC(=O)Nc1nc(C(N)C2CCCCC2)cs1 (centres undefined),98.9%,99.7%
COc1cc(/C=C/[N+](=O)[O-])ccc1OC(=O)/C=C/c1ccc(F)cc1,-70.5%,-151%
CCCN1C/C(=C/c2cccc([N+](=O)[O-])c2)C(=O)/C(=C/c2cccc([N+](=O)[O-])c2)C1,26.2%,30.1%
